Compound activity: PubChem, National Center for Advancing Translational Sciences (NCATS)
A selection: hits, their analogues and other compounds. The true share with any hit is near 19%.
HT1080NT lethal: kills 2HG-producing HT-1080-NT fibrosarcoma cells | 1.6% of 360,000 active | HT-1080-NT fibrosarcoma viability, CellTiter-Glo ATP luminescence, 48 h | Potency, µM (titrated, usually from 46.1 µM), most hits filed as cytotoxic | AID 686970;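 note: NT is the 2HG producing partner of a matched IDH1 knockdown line; nearly all actives have a fitted effect of over 55% in size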
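Read-out is CellTiter-Glo luminescence after 10 minutes at room temperature, following 48 hours' compound treatment of HT-1080-NT cells (750 cells/well, RPMI, 5% FBS, 37 degrees C).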
HT1080 IDH1KD tx: kills HT-1080 cells with IDH1 knockdown; Potency, µM (top dose mostly 46.1 µM), most hits filed as cytotoxic; 2% of 360,000 active; HT-1080 IDH1 knockdown viability, ATP luminescence, 48 h
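In this qHTS, HT-1080 cells depleted of IDH1 are exposed for 48 h at 37 °C to compound titrations. Toxicity is scored from CellTiter-Glo luminescence, with DMSO as full viability and medium alone as none.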
TDP1 cell noCPT: qHTS for Inhibitors of human tyrosyl-DNA phosphodiesterase 1 (TDP1): qHTS in cells in absence of CPT; Potency, µM (doses to about 46.2 µM), actives largely listed as inhibitors; AID 686978, 2013; 15% of 420,000 active; DT40 Tdp1-/- hTDP1 cells, no CPT, ATP luminescence, 48 h; note: nearly all actives have a fitted effect of over 55% in size
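A cellular qHTS used chicken DT40 cells lacking endogenous Tdp1 but carrying stably transfected human TDP1. Compounds were applied without camptothecin, and cell growth kinetics were judged by ATP-dependent luminescence after ≥48 hr.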
DT40 TDP1 CPT: DT40-hTDP1 cell growth loss with CPT. chicken DT40 Tdp1-/-;hTDP1 cells + 20 nM CPT, ATP luminescence, 48 h. Potency, µM (series often up to 46.2 µM), actives largely listed as inhibitors. 12% of 420,000 active. AID 686979; note: nearly all actives have a fitted effect of over 55% in size
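Chicken DT40 Tdp1-/- cells stably complemented with human TDP1 were seeded at 400 cells/well in medium containing 20 nM camptothecin, exposed to pin-transferred compounds, and grown at 37 °C for at least 48 hr. Viability was read as ATP luminescence.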
IL1B secr inh: inhibitors of inflammasome signaling (IL-1 beta secretion); THP-1 LPS/ATP IL-1B secretion, AlphaLISA, 16 h; stronger effect = lower value; activity change, % at 57.5 µM; 4.7% of 360,000 active; AID 743279; in the data active = activity change below about -50%; inconclusive = mostly about -30% to -49%
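THP-1 cells pretreated 1 hr with compounds (up to 57.5 uM final), then stimulated with LPS (250 ng/mL final) plus ATP (1.25 mM final); secreted IL-1B measured by AlphaLISA after 16 hr, decreased signal indicating inhibition.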
Numbers stand for hits; - = inactive; ? = inconclusive; . = no result shown; [ ] = remark or other dose. Unless noted, calls come from the whole dose curve; as a rule, active = well fitted curve in the direction sought with a large enough effect; inconclusive = small, poorly fitted or top-dose-only effect, or another doubt; inactive = no such curve, though single readings can be large; an effect the other way counts as inactive or inconclusive.

SMILES	HT1080NT lethal	HT1080 IDH1KD tx	TDP1 cell noCPT	DT40 TDP1 CPT	IL1B secr inh
N#CCCN(C(=O)CSc1nc(-c2ccccc2)cn1N)c1ccc(F)cc1	-	-	-	-	-
Cc1cc(C)nc(SCCC(=O)Nc2ccccc2Cl)n1	-	-	-	-	-
Cc1cc(C(=O)Nc2cccc(-c3nc(CNC(=O)c4sc(C)nc4C)c(C)o3)c2)c(C)o1	.	.	21µM	-[9.04 µM]	.
Cc1ccccc1NC(=O)CCCSc1nc2ccccc2s1	-	-	?	?	-
CC(=O)c1c(C)[nH]c(C(=O)OCC(=O)NCCc2ccc(F)cc2)c1C	-	-	23.1µM	?	-
Cc1ccccc1NC(=O)c1cc(C(=O)c2cc(Cl)ccc2O)cn(-c2ccccc2C)c1=O	?	?	23.1µM	13µM	-
